Reference: PubChem BioAssay (NCI)
The panel holds about 83,000 compounds, 20% with a hit somewhere; the sample as a whole holds those more often.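 48-hour exposure, single concentration, 96-well plates; percent growth endpoint where 0 means no net growth. Active: below 10.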 Activity calls are given as the source filed them.

Assays:
Assay in all cases: NCI-60 one-dose screen, 48 h (100 = growth as untreated, 0 = no growth, -100 = all killed)
Conditions in all cases: 10 µM unless noted
[1] = tested on: HCT-15 colon
[2] = tested on: HT29 colon
[3] = tested on: SNB-75 CNS
[4] = tested on: SNB-19 CNS
[5] = tested on: U251 CNS
[6] = tested on: PC-3 prostate
[7] = tested on: SK-MEL-5 melanoma
[8] = tested on: UACC-62 melanoma
[9] = tested on: LOX IMVI melanoma
[10] = tested on: SK-MEL-28 melanoma
[11] = tested on: SK-MEL-2 melanoma
[12] = tested on: EKVX NSCLC
[13] = tested on: SN12C renal
[14] = tested on: UO-31 renal
[15] = tested on: TK-10 renal
[16] = tested on: ACHN renal
[17] = tested on: CAKI-1 renal
[18] = tested on: A498 renal
[19] = tested on: CCRF-CEM leukemia
[20] = tested on: MOLT-4 leukemia

Measured: growth

COc1c(C)cnc(CSc2nc(-c3ccc(C)cc3)cn2-c2ccc(Cl)cc2)c1C
inactive: [1] 98% | [2] 73.8% | [3] 98.7% | [4] 93.7% | [5] 104% | [6] 81.7% | [7] 105% | [8] 81.8% | [9] 96.5% | [10] 97.4% | [11] 83% | [12] 92.1% | [13] 94.4% | [14] 63.2% | [15] 101% | [16] 98.9% | [17] 91.1% | [18] 93.9% | [19] 99.8% | [20] 73.5%

Cn1ccc(Cc2cnc(N)s2)n1
inactive: [1] 104% | [2] 97.5% | [3] 93.3% | [4] 98.9% | [5] 97.5% | [6] 98.8% | [7] 101% | [8] 100% | [9] 103% | [10] 106% | [11] 97.4% | [12] 106% | [13] 104% | [14] 86.2% | [15] 88.7% | [16] 99.8% | [17] 93.6% | [18] 94.2% | [19] 100% | [20] 93.3%

Clc1ccc(/C=C/c2nc(Nc3ccc(Cl)cc3)c3ccccc3n2)cc1
inactive: [1] 99% | [2] 112% | [3] 93.6% | [4] 100% | [5] 100% | [6] 99.2% | [7] 96.9% | [8] 93.2% | [9] 97.1% | [10] 117% | [11] 106% | [12] 90.5% | [13] 103% | [14] 70% | [15] 121% | [16] 105% | [17] 90.1% | [18] 94.9% | [19] 102% | [20] 98.2%

Cc1c(C(=O)O)nnn1-c1nccs1
inactive: [1] 98% | [2] 89.7% | [3] 81.8% | [4] 98.1% | [5] 92.1% | [6] 89.4% | [7] 99.6% | [8] 96.2% | [9] 96.7% | [10] 108% | [11] 94.1% | [12] 92.9% | [13] 101% | [14] 91% | [15] 101% | [16] 99.9% | [17] 94.3% | [18] 86.4% | [19] 93.3% | [20] 103%

Cc1nc2ccc(C(=O)NCc3cc(C(=O)O)c(C)o3)cc2nc1C
inactive: [1] 105% | [2] 95.6% | [3] 79.4% | [4] 101% | [5] 96.8% | [6] 90% | [7] 105% | [8] 94.8% | [9] 94.3% | [10] 103% | [11] 102% | [12] 105% | [13] 96.5% | [14] 82.8% | [15] 97.6% | [16] 99.4% | [17] 86.2% | [18] 106% | [19] 97.1% | [20] 106%

O=c1[nH]c(NCc2nnnn2-c2ccc(Br)cc2)nc2sc3c(c12)CCCC3
inactive: [1] 98% | [2] 95.5% | [3] 93.2% | [4] 96.1% | [5] 83.8% | [6] 84.4% | [7] 99.5% | [8] 87.1% | [9] 95.8% | [10] 112% | [11] 108% | [12] 96.3% | [13] 97.6% | [14] 77.9% | [15] 98.1% | [16] 98.9% | [17] 89.6% | [18] 84.6% | [19] 90.8% | [20] 76.9%

CC1(C)N=C(N)N=C(N)N1c1cccc(CN)c1
inactive: [1] 97.8% | [2] 95.7% | [3] 73.6% | [4] 100% | [5] 98.9% | [6] 87.3% | [7] 109% | [8] 95.9% | [9] 89.2% | [10] 106% | [11] 99.8% | [12] 83.9% | [13] 91.3% | [14] 66.8% | [15] 101% | [16] 100% | [17] 89.2% | [18] 98% | [19] 96.5% | [20] 95.1%

C=C1C(=O)O[C@H]2[C@H]1CC/C(Cn1cc(CNCCc3c[nH]c4ccc(Cl)cc34)nn1)=C\CC[C@@]1(C)O[C@@H]21
inactive: [1] 88.6% | [2] 21.2% | [3] 69.6% | [4] 83.7% | [5] 60.2% | [6] 75% | [7] 86.6% | [8] 63% | [9] 62% | [10] 81.5% | [11] 52.3% | [12] 84.1% | [13] 58.6% | [14] 80.1% | [16] 54% | [17] 48.2% | [18] 90%
active: [15] 0.209% | [19] -29.6% | [20] 0.755%
